GLD-1 TGE inh: GLD-1-TGE RNA interaction inhibition (C. elegans). Q17339. purified GLD-1 + fluorescein TGE RNA, fluorescence polarization. inhibition, % at 5.96 µM. 320,000 compounds, 0.44% hits;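 active = percent inhibition above a per-plate cutoff, the plate mean of test compounds plus 3 SD, cut at about 30% in these data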;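 also: 0% = DMSO wells with GLD-1 and probe and 100% = wells lacking GLD-1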
C-LANA FP: KSHV C-LANA DNA binding inhibition. MBP-C-LANA/FAM-LBS DNA binding, fluorescence polarization. inhibition, % at 9 µM. 340,000 compounds, 0.078% hits. AID 504423;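 active = highest replicate inhibition at or above 60% at 9 µM, even if other replicates fall short; inactive = all replicates below 60% inhibition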;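 also: 0% = neutral control wells and 100% = 4 µM acridine orange control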
eLon inh: E. coli protease La inhibition; purified E. coli Lon protease, fluorescence polarization; inhibition, % at 7.94 µM; P0A9M0; 360,000 compounds, 0.42% hits; in the data active = inhibition above about 13%, passing the limit was not always enough;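 also: 0% = enzyme with probe and DMSO and 100% = no enzyme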
Keap1-Nrf2 PPI: inhibitors of human Keap1-Nrf2 protein-protein interaction. 340,000 compounds, 0.15% hits. AID 504523. Keap1 Kelch-Nrf2 peptide fluorescence polarization, 1536-well. inhibition, % at 9.4 µM; in the data active = inhibition above about 12%; inconclusive = no clear call, values can overlap the other calls; inactive = below about 7.3%;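 also: human Keap1 Kelch domain with fluorescein labeled Nrf2 9mer peptide probe; 0% = neutral control wells and 100% = peptide positive control; higher means more block of Keap1 binding to Nrf2 peptide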
Bcl-xL primary: blocks human Bcl-xL binding to Bim BH3 peptide; GST-Bcl-xL / FITC-Bim BH3 peptide fluorescence polarization; inhibition, % at 10.9 µM; 320,000 compounds, 0.7% hits;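 active = inhibition above the mean of all tested compounds plus 3 SD, cutoff set per campaign, cut at about 30% in these data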;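 also: 0% = DMSO wells and 100% = unlabeled Bim-BH3 peptide competitor; inhibitors lower millipolarization by displacing the labeled peptide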
Target sequence (Q07817 whole entry, looked up): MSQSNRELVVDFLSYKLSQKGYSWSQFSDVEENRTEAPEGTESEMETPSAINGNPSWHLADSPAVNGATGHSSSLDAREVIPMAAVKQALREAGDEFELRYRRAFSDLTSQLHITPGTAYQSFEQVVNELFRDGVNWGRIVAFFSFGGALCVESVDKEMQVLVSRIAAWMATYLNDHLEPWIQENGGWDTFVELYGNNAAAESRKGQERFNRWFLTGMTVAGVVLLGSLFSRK
MEX-5 binding: C. elegans MEX-5 TCR-2 RNA binding activity | Q9XUB2 | MEX-5/FITC-TCR2 RNA binding, fluorescence polarization; active compounds read low | activity score (negative = inhibition of binding), % at 10 µM | 300,000 compounds, 0.38% hits | AID 1832;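 active = inhibition past about -25% in most replicates, and total fluorescence under double the plate's negative control median, limit read from the data; inconclusive = replicates evenly split on the limit, or fluorescence at least double controls; inactive = too little inhibition in most replicates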;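 also: 0% = DMSO and -100% = 5 µM competing unlabeled TCR2 RNA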
eLon confirm: confirmation of E. coli Lon protease inhibitors; shares compounds with eLon inh; purified E. coli Lon, fluorescence polarization; inhibition, % at 7.94 µM; 1,400 compounds, 31% hits; in the data active = inhibition above about 16%;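 also: 0% = enzyme with probe and DMSO and 100% = no enzyme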
Starred values were filed as active, the others as inactive; ? = inconclusive; / = no result shown. Rows were chosen to be rich in hits. Some 1.2% of all compounds tested hit in one or more screens of this group.

SMILES	GLD-1 TGE inh	C-LANA FP	eLon inh	Keap1-Nrf2 PPI	Bcl-xL primary	MEX-5 binding	eLon confirm
Cc1ccc(NC(=O)COc2ccccc2C(N)=O)cc1S(=O)(=O)N1CCCCCC1	4	-1	22*	-2	-6	/	1
Cc1ccc(CNC(=O)C(OC(=O)c2cccs2)C(C)C)cc1 (stereo not given)	3	0	28*	2	0	0	-14
COc1cccc(/C=C/C(=O)NCc2ccc3c(c2)OCO3)c1	-6	-1	0	1	-5	4	/
CCN=c1scc(C)n1/N=C/c1ccc(O)c(O)c1O	5	1	25*	-7	15	-17	22*
CC(=O)N1CCC(C(=O)Nc2ccc(S(=O)(=O)NCCc3ccccc3)cc2)CC1	5	-1	-7	-1	3	-1	/
CCN(CC)Cc1cc(O)c(CN(CC)CC)cc1O	/	25	35*	5	/	-39*	30*
CCSc1nnc(-c2cccs2)o1	-6	0	65*	-7	3	-2	-3
COc1cc(CN2C[C@@H](CO)O[C@@H](n3cnc4c(NCC(C)C)ncnc43)C2)cc(OC)c1OC	/	/	-12	/	/	/	/
COc1ccc(C2C=C(c3ccc(Br)cc3)Nc3nc(N4C(=O)CCC4=O)nn32)cc1 (stereo not given)	102*	2	25*	2	123*	-28*	-9
Clc1ccc(-c2nc3ccc(Cl)cn3c2Cc2ccsc2)cc1	/	/	25*	/	/	/	3
CCc1ccc(/C=C2\SC(=S)N(CCCC(=O)NC3=NCCS3)C2=O)cc1	/	/	1	/	/	/	/
CCOC(=O)C1=C(C)NC(=S)N(C(C)=O)C1c1ccccc1 (stereo not given)	-3	-1	17*	3	3	-1	1
CCC(C)c1ccc(NC(=O)COC(=O)CCNS(=O)(=O)c2cccs2)cc1 (stereo not given)	2	1	26*	-2	/	/	45*
CCN(C[C@H]1N[C@@](CC)(C(=O)OC)[C@H]2C(=O)N(C)C(=O)[C@@H]12)C(=O)c1ccccc1	-9	-1	0	-7	/	/	/
COc1cccc2cc(-c3nc(-c4cccs4)cs3)c(=O)oc12	1	20	-11	5	6	-23	/
Cc1ccc(NC(=O)COC(=O)CCc2c[nH]c(=O)[nH]2)cc1	-2	6	31*	7	9	-13	52*
COc1cccc(C(=O)CN2C(=O)C(C)(C)Oc3ccc(C(=O)N4CCOCC4)cc32)c1	2	2	128*	-1	0	2	-5
CN(C)c1cc2c3ccccc3n(C)c2cc1N	/	-3	41*	-6	/	/	52*
N=c1c(S(=O)(=O)c2ccccc2)cc2c(=O)n3ccccc3nc2n1C1CCCCC1	/	-1	-9	-9	/	/	/
CCOC(=O)N1CCN(C(=O)COC(=O)C2CCN(S(=O)(=O)c3ccc(C)c(C)c3)CC2)CC1	11	1	-11	1	6	1	/
Cn1c(N2CCN(C(c3ccccc3)c3ccccc3)CC2)nc2c1c(=O)[nH]c(=O)n2C	-5	2	24*	2	4	0	16*
Cn1nc(C(C)(C)C)cc1C(=O)N1CCCCC1c1cc(C(=O)Nc2ccc3c(c2)OCO3)no1 (stereo not given)	/	/	12	/	/	/	/
CCCc1nc2ccc(Cl)cn2c1Cc1ccsc1	/	/	25*	/	/	/	6
CC(NCCC(Cc1ccccc1)c1ccco1)c1ccccc1 (stereo not given)	5	1	18*	-4	8	0	12
O=[N+]([O-])c1ccc(Nc2nc(N3CCOCC3)nc(N3CCOCC3)n2)cc1	-2	-1	17*	-1	2	0	-2
SMILES	GLD-1 TGE inh	C-LANA FP	eLon inh	Keap1-Nrf2 PPI	Bcl-xL primary	MEX-5 binding	eLon confirm
CCOc1ccccc1N(CC)C(=O)c1cc2c(s1)-c1ccccc1S(=O)(=O)C2	/	/	3	/	/	/	/
O=C(CCC1CCCC1)NC1CCCCC1	-7	1	15*	-8	-1	2	-1
Nc1cc(S(=O)(=O)O)cc2ccc(S(=O)(=O)O)cc12	/	7	5	1	/	/	/
Cc1cc2c(cc1C)NC(c1c(C)n(C)n(-c3ccccc3)c1=O)C1=C(CC(C)(C)CC1=O)N2 (stereo not given)	85*	12	20*	-3	120*	-9	4
CN(C)CCn1c2c(c(SCC(=O)N3CCc4ccccc43)nc1=O)CCCC2	2	0	1	-2	0	0	/
COc1ccc(NC(=O)CCNC(=O)c2ccco2)cc1S(=O)(=O)N(C)C	7	0	-1	-4	7	0	/
CCCCC(=O)N(C)c1c(C)nc2ccc(C(=O)Nc3cccc(NS(C)(=O)=O)c3)cn12	/	/	-5	/	/	/	/
COc1ccc(C(=O)N/C(=C\c2ccc(Cl)cc2)C(=O)NCCN2CCOCC2)cc1	/	/	16	/	/	/	/
Cc1cc(C)c2nc(N(CCN(C)C)C(=O)c3ccc4ccccc4c3)sc2c1	0	1	20*	1	-2	-1	-4
COc1cc(C2C(C#N)=C(N)N(c3cccnc3)C3=C2C(=O)CCC3)ccc1O (stereo not given)	18	3	-3	-5	26	-5	/
Cc1ccc(/C=C/C(=O)NCCCN2CCN(CCCNC(=O)/C=C/c3ccc(C)o3)CC2)o1	-2	-1	27*	-1	6	1	-3
Cc1ccccc1N/C(=C(/C(Cl)=C(Cl)Cl)[N+](=O)[O-])n1nnc2ccccc21	-1	0	-14	-2	5	0	/
Clc1cccc(NCc2cn3cccnc3n2)c1	2	2	17*	-4	9	-1	-3
CCC(=O)N(Cc1ccc(C)cc1)Cc1cc2cc3c(cc2[nH]c1=O)OCO3	-4	-1	21*	-5	2	-1	4
O=C1c2cccc3c([N+](=O)[O-])ccc(c23)C(=O)N1CCc1ccccn1	7	-3	4	-2	7	-1	/
CSCCC(NC(=O)c1ccco1)C(=O)N1CCCCCCC1 (stereo not given)	8	-1	21*	0	4	0	15
CN(C(=O)c1ccc(NC(=O)Cc2cccc(NC(=O)C3CCCN(C(=O)C4CCCC4)C3)c2)cc1)C1CCCC1 (stereo not given)	-1	-2	-6	-6	-4	/	/
COc1cc(OC)c(-c2c3cc(O)c(=O)cc-3oc3cc(O)c(O)cc23)cc1OC	-88	-32	20*	-199	11	/	-54
Cc1ccc2c(c1)CCCN2CC(=O)N(C)c1c(N)n(Cc2ccccc2)c(=O)[nH]c1=O	15	13	146*	7	122*	/	-69
CCOC(=O)N1CC=C2C(C#N)=C(N)C(C#N)(C#N)[C@H](c3ccccc3OCC)[C@H]2C1	17	2	1	-12	15	-4	/
Cc1ccccc1N=Cc1cccc(O)c1O	0	-1	15*	-3	36*	0	30*
CCN1CCN(C(=O)C(C)Oc2ccc(S(=O)(=O)N3CCCC3)cc2C(N)=O)CC1 (stereo not given)	1	0	-5	1	5	/	/

Assay outcomes: PubChem BioAssay, several laboratories
